Assay results as given in PubChem BioAssay (NCI).
This is part of a sample that, as a whole, favours compounds with a hit. Of some 79,000 tested, about 15% had one in any assay. Unmarked numbers belong to inactive results. The source made the active and inactive calls. Cut-off read from the data, not from the text of the source: active = growth inhibition above about 70%; inactive = the rest.

Columns and labels:
[1] = NCI Yeast Anticancer Drug Screen. Data for the rad50 strain (AID 155);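 note: 0% = growth of vehicle-only cultures of the same strain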; conditions: S. cerevisiae rad50 strain growth inhibition, active compounds read high
How it was run: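 Readout: growth inhibition relative to vehicle-treated cultures. Compound exposure was carried out in a genetically defined yeast strain deficient in DNA damage repair.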

[2] = NCI Yeast Anticancer Drug Screen. Data for the mec2-1 strain (AID 157); conditions: S. cerevisiae mec2-1 strain, active compounds read high
How it was run: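 Readout is yeast growth inhibition, normalised to vehicle-treated controls, in the mec2-1 strain exposed to compound.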

[3] = NCI Yeast Anticancer Drug Screen. Data for the sgs1 mgt1 strain (AID 161);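 note: 0% = growth of cultures given vehicle only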; conditions: S. cerevisiae sgs1 mgt1 strain, active compounds read high
How it was run: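 Compounds are added to genetically altered yeast, and growth is compared with cultures given vehicle alone to give percent inhibition.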

[4] = NCI Yeast Anticancer Drug Screen. Data for the cln2 rad14 strain (AID 165);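 note: 0% = growth equal to vehicle treated cultures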; conditions: S. cerevisiae cln2 rad14 strain, active compounds read high
How it was run: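 Relative to vehicle controls, growth inhibition of compound-treated cln2 rad14 yeast was recorded.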

[5] = NCI Yeast Anticancer Drug Screen. Data for the bub3 strain (AID 167); conditions: S. cerevisiae bub3 mutant strain, active compounds read high
How it was run: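 Readout: yeast growth inhibition, expressed relative to vehicle-only wells. The test organism is a mutant strain from a panel with lesions in DNA repair or checkpoint genes.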

[6] = NCI Yeast Anticancer Drug Screen. Data for the mlh1 rad18 strain (AID 175); conditions: S. cerevisiae mlh1 rad18 strain growth inhibition, active compounds read high
How it was run: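 Test agents were incubated with a yeast strain of defined genotype (DNA damage repair defect). Inhibition of growth was derived by comparison with vehicle-exposed cultures.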

[7] = at 5.0 µM (retest, dose inferred, filed as 0.5)
[8] = at 50.0 µM (retest, dose inferred, filed as 5.0)

| Structure (SMILES) | growth inhibition [1, 7] | growth inhibition [1, 8] | growth inhibition ([1]; at 50.0 µM) | growth inhibition [2, 7] | growth inhibition [2, 8] | growth inhibition ([2]; at 50.0 µM) | growth inhibition [3, 7] | growth inhibition [3, 8] | growth inhibition ([3]; at 50.0 µM) | growth inhibition [4, 7] | growth inhibition [4, 8] | growth inhibition ([4]; at 50.0 µM) | growth inhibition [5, 7] | growth inhibition [5, 8] | growth inhibition ([5]; at 50.0 µM) | growth inhibition [6, 7] | growth inhibition [6, 8] | growth inhibition ([6]; at 50.0 µM) |
| --- | --- | --- | --- | --- | --- | --- | --- | --- | --- | --- | --- | --- | --- | --- | --- | --- | --- | --- |
| O=C(CC1(O)C(=O)Nc2c(Cl)cc(Cl)cc21)c1ccc(Cl)cc1 (centres undefined) | 0% | 87% (active) | 85% (active) | -1% | 91% (active) | 70.3% (active) | 3% | 98% (active) | 81% (active) | -3% | 96% (active) | 82.5% (active) | -3% | 93% (active) | 71.5% (active) | -1% | 97% (active) | 93.8% (active) |
| COc1ccc(C(SCC(N)C(=O)O)(c2ccc(OC)cc2)c2ccc(OC)cc2)cc1 (centres undefined) | -11% | 97% (active) | 94.7% (active) | -7% | 99% (active) | 96.3% (active) | -4% | 99% (active) | 96.3% (active) | -7% | 98% (active) | 94.7% (active) | 15% | 98% (active) | 96.5% (active) | -6% | 98% (active) | 96% (active) |
| Cc1occc1C(=S)Nc1ccc(Cl)c(C(=O)OC(C)C2CC2)c1 (centres undefined) | 9% | 59% | 58.1% | 16% | 48% | 39.9% | -1% | 46% | 78.8% (active) | -5% | 51% | 81.5% (active) | 6% | 56% | 77.1% (active) | 12% | 76% (active) | 63.5% |
| Cc1[nH]c2ccccc2c1C(c1ccccc1)c1c(C)[nH]c2ccccc12 | 2% | 92% (active) | 71.6% (active) | 1% | 98% (active) | 83% (active) | 10% | 97% (active) | 87.2% (active) | 0% | 97% (active) | 81% (active) | -1% | 97% (active) | 83.5% (active) | 20% | 97% (active) | 94.7% (active) |
| COc1ccc(C(c2cc3c(cc2O)OCO3)N2CCOCC2)cc1OC (centres undefined) | -2% | 39% | 77.5% (active) | -5% | 59% | 86.5% (active) | -2% | 43% | 96.5% (active) | 0% | 12% | 67.5% | -5% | 41% | 98% (active) | -2% | 35% | 70.7% (active) |
| Cn1cc(C2=CC(=O)C=CC2=O)c2ccccc21 | 0% | 97% (active) | 98.1% (active) | 8% | 99% (active) | 98.6% (active) | 4% | 98% (active) | 98.8% (active) | -2% | 98% (active) | 98.2% (active) | -4% | 97% (active) | 98.2% (active) | 2% | 98% (active) | 98.5% (active) |
| O=C1OC(=O)C2C3CCC(C3=C3CCCCC3)C12 (centres undefined) | -2% | 93% (active) | 35% | 7% | 95% (active) | 28.2% | -1% | 58% | 40% | 5% | 96% (active) | -8.55% | 5% | 95% (active) | 10.8% | -1% | 93% (active) | 36.8% |
| CC(=O)Nc1ccc(-c2cnc3ccccc3c2)cc1 | 5% | 29% | 14.2% | -13% | 15% | 6.2% | 8% | 18% | 4.25% | -5% | -6% | 36.5% | -5% | -1% | 11.2% | 17% | 29% | 9.15% |
| CCCCCCCCCCCCCCCC[N+](C)(CCO)Cc1cnc[nH]1 (centres undefined) | 97% (active) | 98% (active) | 90.2% (active) | 97% (active) | 99% (active) | 87.4% (active) | 98% (active) | 99% (active) | 90.8% (active) | 98% (active) | 99% (active) | 86.8% (active) | 99% (active) | 99% (active) | 88% (active) | 94% (active) | 98% (active) | 88.6% (active) |
| CCN1/C(=C\c2cc[n+](CC)c3ccccc23)C=Cc2ccccc21 | -3% | 96% (active) | 42.4% | 2% | 96% (active) | 51.5% | -1% | 86% (active) | 32.4% | -8% | 96% (active) | -31.4% | 6% | 97% (active) | 68.8% | 1% | 97% (active) | 53.4% |
| O/N=C/c1cc(Cl)cc(Cl)c1O | 96% (active) | 96% (active) | 97.7% (active) | 93% (active) | 89% (active) | 95.1% (active) | 53% | 47% | 98% (active) | 80% (active) | 94% (active) | 96.7% (active) | 85% (active) | 94% (active) | 73.5% (active) | 97% (active) | 95% (active) | 97.8% (active) |
| CN(C)c1nc(=Nc2ccc(N=c3nc(N(C)C)ss3)cc2)ss1 | 0% | 97% (active) | 91.8% (active) | 4% | 96% (active) | 92.8% (active) | 28% | 98% (active) | 88.2% (active) | -4% | 93% (active) | 69% | 4% | 98% (active) | 93.4% (active) | 11% | 98% (active) | 96.9% (active) |
| Cc1nc2sc3c(c2c2nnnn12)CCCC3 | 2% | 28% | 6.6% | 8% | 29% | 16.9% | 24% | 74% (active) | 53% | 4% | 23% | -6.5% | 3% | 11% | 27.6% | 7% | 31% | 9.45% |
| O=C([O-])c1ccc([I+]c2ccccc2)cc1 | 9% | 65% | 57% | 8% | 72% (active) | 41.8% | 18% | 67% | 48.1% | 1% | 47% | 65.7% | 12% | 79% (active) | 47% | 10% | 80% (active) | 80.9% (active) |
| CC(=O)Nc1ccc2c(c1)C(=O)c1cccc(F)c1-2 | 6% | 93% (active) | 90% (active) | -2% | 54% | 25.8% | -4% | 69% | 51.2% | -2% | 38% | 12% | 1% | 17% | 12.2% | 3% | 82% (active) | 45.9% |
| CCOC(=O)C1SC(=Nc2ccc(Cl)cc2)N=C1C (centres undefined) | 14% | 56% | 88.8% (active) | 27% | 37% | 91.7% (active) | 26% | 71% (active) | 89.8% (active) | 11% | 66% | 90% (active) | 19% | 69% | 88.8% (active) | 34% | 66% | 89.6% (active) |
| COc1cc(C2=N/C(=C\c3ccccc3O)C(=O)O2)cc(OC)c1OC | -23% | -22% | -9.9% | -8% | -21% | -27.1% | -15% | -6% | 4.05% | 0% | 2% | 8.7% | -20% | -23% | 10.8% | -43% | -47% | 0.65% |
| CCCCc1c2c(nc3c1CCc1cc4cc5c(nc4nc1-3)-c1nc3c(c(CCCC)c1CC5)CCC/C3=N/OC)/C(=N\OC)CCC2 | 0% | 76% (active) | 94.2% (active) | 2% | 94% (active) | 96% (active) | -4% | 90% (active) | 95.8% (active) | -22% | 93% (active) | 95.3% (active) | -5% | 90% (active) | 95.9% (active) | -11% | 93% (active) | 95.7% (active) |
